# Assay results reported in PubChem BioAssay AID720504 (National Center for Advancing Translational Sciences (NCATS), 2013).
# About 10,000 (2.8%) of roughly 360,000 compounds were called active. Inconclusive results (about 4%) are left out. The call rests on the fitted dose curve; in most records, active means well fitted inhibition curve with a large enough effect; inconclusive means small, poorly fitted or top-dose-only effect; inactive means flat fitted curve, though single readings scatter. This excerpt belongs to a sample that is enriched for actives.
# Target: Serine/threonine-protein kinase PLK1 (Homo sapiens) (UniProt P53350)
# Sequence (P53350 whole entry, looked up, the tested form may be a part): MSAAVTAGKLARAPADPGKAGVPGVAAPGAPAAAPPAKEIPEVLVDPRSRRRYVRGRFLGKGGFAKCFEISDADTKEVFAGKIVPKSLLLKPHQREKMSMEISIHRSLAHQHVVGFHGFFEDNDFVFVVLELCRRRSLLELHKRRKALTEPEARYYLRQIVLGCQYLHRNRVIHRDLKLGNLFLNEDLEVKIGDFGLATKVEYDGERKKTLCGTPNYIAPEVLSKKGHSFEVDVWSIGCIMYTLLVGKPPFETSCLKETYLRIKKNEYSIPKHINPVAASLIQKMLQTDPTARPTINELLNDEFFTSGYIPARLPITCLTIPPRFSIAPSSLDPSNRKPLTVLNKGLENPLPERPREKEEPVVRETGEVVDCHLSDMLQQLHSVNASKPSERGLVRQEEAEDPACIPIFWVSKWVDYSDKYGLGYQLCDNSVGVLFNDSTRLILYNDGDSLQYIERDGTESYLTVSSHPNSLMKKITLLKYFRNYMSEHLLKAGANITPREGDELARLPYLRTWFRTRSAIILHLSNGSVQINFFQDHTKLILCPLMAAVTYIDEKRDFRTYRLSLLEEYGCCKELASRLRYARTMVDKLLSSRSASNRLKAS
# Assay: qHTS for Inhibitors of PLK1-PDB (polo-like kinase 1 - polo-box domain): Primary Screen; further: nearly all actives have a fitted effect of over 65% in size; on max response, negative = inhibition: series mostly up to about 57 µM
# Conditions: Plk1 PBD binding of FITC phosphopeptide, fluorescence polarization
# On the % scale 0 is the no-effect control and ±100 the full control effect; potency means the concentration at half of the fitted maximal effect.
Structure (SMILES),"max response, negative = inhibition",Potency
COc1ccc(CC(N)c2csc(NC(=O)Nc3ccc(C(C)C)cc3)n2)cc1 (configuration not stated),-5.6% (inactive),
CCCCN(CC)CCCNC(=O)CS(=O)(=O)Cc1nc(-c2cccc(OC)c2)oc1C,0.434% (inactive),
COc1ccccc1CC1(C)C(=O)Nc2ccc(OC(F)(F)F)cc21 (configuration not stated),-13.6% (inactive),
Cc1cc2cc3n(c2nn1)N=C(Cl)CC3,-3.02% (inactive),
COc1cccc(OCC(=O)NCCS(=O)(=O)N2CCN(c3ccccc3)CC2)c1,-0.74% (inactive),
Cc1cccc(-c2cnc(C(O)c3ccc4ccccc4c3)[nH]2)c1 (configuration not stated),-0.198% (inactive),
CCOC(=O)CNc1nc(Cl)nc(Nc2ccccc2)n1,,21.2 µM (active)
COC(=O)[C@]12CCCCC=C1N(Cc1cccc3ccccc13)C(=O)[C@H](CC(=O)N1CCOCC1)C2,-13.4% (inactive),
COc1ccc(/C=C2/C(=O)OCc3cc(OC)c(OC)cc32)c(OC)c1,-13% (inactive),
CC(=O)c1cccc(-c2cnc3c(NC=O)cc(-c4ccc(N5CCN(C)CC5)cc4)cn23)c1,2.15% (inactive),
Cc1ccc(CSc2nsc(C)c2C#N)cc1,,15 µM (active)
c1ccc(COc2nsnc2N2CCOCC2)cc1,,26.7 µM (active)
CSc1ncnc2c1ncn2CCCNCC(C)c1ccccc1 (configuration not stated),1.77% (inactive),
COC(=O)c1c(NC(=O)C2CC(C)=C(C)CC2C(=O)O)sc2c1CCCCC2 (configuration not stated),-20.4% (inactive),
CC1(Oc2ccc(Cl)cc2)CCN(Cc2csc3ccccc23)C1 (configuration not stated),-4.39% (inactive),
CCOC(=O)c1c(NC(=O)CSc2cn(CC)c3ccccc23)sc2c1CCC2,-5.08% (inactive),
CCN(CC)CCN(C)C(c1ccnc2ccccc12)c1nnnn1-c1ccc2c(c1)OCCO2 (configuration not stated),-13.1% (inactive),
CSc1ncnc2c1ncn2CCCNCC1CCCCC1,2.12% (inactive),
O=C(CSc1nnc(-c2ccco2)n1-c1ccccc1)NCCc1ccccc1,-10.6% (inactive),
CC1COc2ccccc2N1C(=O)c1ccc(F)cc1 (configuration not stated),-6.97% (inactive),
O=C(CNC(=O)c1ccccc1)Oc1ccc([N+](=O)[O-])cc1,,5.32 µM (active)
COC(=O)[C@]12CCCCC=C1N(Cc1ccc3c(c1)OCO3)C(=O)[C@H](CC(=O)N1CCOCC1)C2,-9.01% (inactive),

Structure (SMILES),"max response, negative = inhibition",Potency
CC(C)OC(=O)CC(=O)CC(O)c1cccc([N+](=O)[O-])c1 (configuration not stated),-7.74% (inactive),
CCOC(=O)C1=CCC(c2ccc(F)cc2)N(S(=O)(=O)c2ccc(C)cc2)C1 (configuration not stated),-10.4% (inactive),
CCCNC(=O)C1(C)CCCN(Cc2c(C)nn(-c3ccccc3)c2C)C1 (configuration not stated),2.73% (inactive),
CNS(=O)(=O)c1ccc(NC(=O)C2CC(=O)N(c3ccc(Cl)cc3)C2)cc1 (configuration not stated),,26.7 µM (active)
O=C1c2ccccc2-c2ccccc2NC1O (configuration not stated),-5.82% (inactive),
CC(=O)Nc1cncc(-c2ccccc2CO)n1,3.65% (inactive),
Cc1cc(C(=O)OCC(=O)Nc2nnc(C(C)C)s2)c2ccccc2n1,-7.1% (inactive),
Cc1cc([N+](=O)[O-])c(N2CCC[C@@H]2C(=O)O)c([N+](=O)[O-])c1,-4.11% (inactive),
COc1ccc2oc(=O)cc(-c3cc4ccccc4o3)c2c1,,26.7 µM (active)
CCc1nc2ccc(C(=O)Nc3cccc(OC)c3)cn2c1N(CCC(C)C)CCN(C)C,0.24% (inactive),
O=C(CCc1ccccc1)Nc1nn[nH]n1,,26.7 µM (active)
CC(=O)c1cccc(NC(=S)N2CCCC2)c1,-6.15% (inactive),
COCCNc1ncnc2c1ncn2[C@H]1CN(CCN2CCOCC2)C[C@@H](CO)O1,-5.67% (inactive),
S=C(NN=Cc1ccccn1)Nc1ccccn1,-6.29% (inactive),
CN(C(=O)c1ccccn1)c1nnc(-c2ccccn2)s1,1.77% (inactive),
CCOc1ccc(N2C(=O)CSC2=NC#N)cc1,-14.5% (inactive),
C=CCOc1ccc(/C=C2\SC(=S)N(CCC(=O)O)C2=O)cc1,,26.7 µM (active)
Cc1oc(-c2cccc(Cl)c2)[n+]([O-])c1C,,29.9 µM (active)
COc1ccccc1-n1c(SCC(=O)Nc2ccc(Cl)cc2)nc(O)c(Cc2ccccc2)c1=O,-10.5% (inactive),
Cc1ccc(NC(=O)NC(=O)N(C2CCCCC2)S(=O)(=O)c2ccccc2)cc1,,29.9 µM (active)
COc1cccc(-c2cnc(C(O)c3ccccc3OC)[nH]2)c1 (configuration not stated),-12.1% (inactive),
CCc1nnc(NS(=O)(=O)c2ccc(NC(=S)NC(=O)c3cccs3)cc2)s1,,18.9 µM (active)

Structure (SMILES),"max response, negative = inhibition",Potency
C[C@H]1CCC(=O)N([C@H](CSc2ccccc2)Cc2ccccc2)CC1,-3.56% (inactive),
CC/S(CC1CC1(Cl)Cl)=N\S(=O)(=O)c1ccc(C)cc1 (configuration not stated),-0.46% (inactive),
Cc1nnsc1S(=O)(=O)Cc1ccccc1Cl,-7.17% (inactive),
Cc1ccc(C(=O)/C=C/Nc2ccc(S(=O)(=O)Nc3onc(C)c3C)cc2)cc1,-13.9% (inactive),
COc1cc(C2/C(=C(\O)c3ccc4c(c3)CC(C)O4)C(=O)C(=O)N2c2nnc(C)s2)cc(OC)c1OC (configuration not stated),,23.8 µM (active)
O=C(Oc1ccccc1Cl)c1ccc(N2CCOCC2)c([N+](=O)[O-])c1,-14.3% (inactive),
CCN(CC)CCn1cnc2c1c(=O)[nH]c(=O)n2Cc1ccccc1,-4.34% (inactive),
COc1cc(NC(=O)c2cc(-c3ccc(F)cc3OC(C)C)n[nH]2)cc(OC)c1OC,-10.2% (inactive),
CCCNC(=O)c1ccc(Cl)c(Cl)c1,,21.2 µM (active)
CC(O)c1nc2ccccc2n1Cc1ccc([N+](=O)[O-])cc1 (configuration not stated),-2.98% (inactive),
CC(=O)c1cccc(NC(=O)C2COc3ccccc3O2)c1 (configuration not stated),2.4% (inactive),
O=C(COC(=O)c1cccc(Cl)c1Cl)NC1CCCCCC1,-7.54% (inactive),
OCCNc1nc(Nc2ccc(Cl)c(Cl)c2)nc2ccccc12,-0.568% (inactive),
C[C@H]1CN([C@@H](C)CO)C(=O)c2cc(C3=CCCCC3)cnc2O[C@@H]1CN(C)C(=O)Cc1ccccc1,-26.3% (inactive),
COc1cccc(C(O)c2ncc(-c3ccc4ccccc4c3)[nH]2)c1 (configuration not stated),5.51% (inactive),
Oc1cccc2ccc(/C=C/c3ccc(Br)s3)nc12,-8.23% (inactive),
O=C(N/N=C\c1cccc(Br)c1)c1ccccc1-n1cccc1,-3.78% (inactive),
Cc1ccc(NC(=S)NCCc2ccc(Cl)cc2)c(C)c1,-3.36% (inactive),
COc1cccc(Nc2nnc(SCC(=O)N3CC(C)OC(C)C3)s2)c1 (configuration not stated),1.98% (inactive),
CC(C)(C)C(=O)CSc1nc2ccccc2o1,-18% (inactive),
COc1ccc(C(C(=O)NCc2ccccc2)n2c(=O)c(-c3ccccc3)nc3ccccc32)cc1 (configuration not stated),-13.5% (inactive),
O=C(Nc1nsc(-c2ccccc2)n1)c1ccncc1,0.306% (inactive),

Structure (SMILES),"max response, negative = inhibition",Potency
CC(C)C1Cc2[nH][nH]c(=O)c2C(c2ccc(Cl)cc2)O1 (configuration not stated),-26.3% (inactive),
CC(C)C1C(=O)N(Cc2cn(CCC3OCCO3)nn2)CCS(=O)(=O)N1Cc1ccc(-c2ccccc2C(F)(F)F)cc1 (configuration not stated),0.333% (inactive),
CCCCNC(=O)C1CCC(=O)N1CCc1ccccc1 (configuration not stated),-10.6% (inactive),
Cc1ccc(-n2c(SCC(=O)Nc3ccc4c(c3)OCO4)nnc2-c2ccoc2C)cc1,,23.8 µM (active)
Cc1nc2ccc(NC(=S)N3CCC(C)CC3)cc2nc1C,0.665% (inactive),
O=C1NC[C@H](CCCCN2C[C@H](Cc3ccc(O)cc3)N(CCc3ccccc3)C(=O)C2=O)N(CCc2ccccc2)C1=O,-1.17% (inactive),
COc1ccc(C(=O)N2CCCC(C(=O)c3ccccc3OC)C2)cc1OC (configuration not stated),-20.4% (inactive),
COc1ccc(/C=C2/C(=O)N(c3ccccc3)N=C2C)c(OC)c1,,18.9 µM (active)
Cc1nn(-c2ccccc2)c(Cl)c1/C=C/C(=O)c1ccc(O)cc1,-17.2% (inactive),
CN(C(=O)COC(=O)c1cc(-c2ccco2)nc2ccccc12)C1CCS(=O)(=O)C1 (configuration not stated),,18.9 µM (active)
CC(=O)NC(c1ccccc1)c1nc(-c2ccccc2C)cs1 (configuration not stated),-5.3% (inactive),
CCCCCCNC(=O)O[C@]12C[C@@H](C(=O)OC)[C@@H](C(=O)OC)C[C@@]1(O)CN(S(=O)(=O)c1ccc(C)cc1)C2,-1.62% (inactive),
CC(C)(C)C(=O)c1cnc(Nc2ccccc2)s1,-4.38% (inactive),
Cc1ccc(C(=O)NCCc2nnc(SCC(=O)Nc3cccc(C(=O)O)c3)n2C)cc1,1.64% (inactive),
CC1(Oc2ccccc2-c2ccno2)CCN(Cc2ccc(-c3ccccc3)o2)C1 (configuration not stated),-2.77% (inactive),
CCOc1cccc(/C=N/N2C(=O)CSC2=S)c1O,,11.9 µM (active)
CC1=C(C(=O)N(C(C)C)C(C)C)CC(CC(=O)NCCCCc2ccccc2)C(=O)N1CCC1=CCCCC1 (configuration not stated),1.49% (inactive),
COc1ccccc1-c1n[nH]nc1C1=CC(=O)CC(C)(C)C1,-7.34% (inactive),
Cc1cccc(-n2c(N)c(C(=O)N3CCN(C)CC3)sc2=S)c1,,1.89 µM (active)
CC1(C(=O)NS(=O)(=O)c2ccccc2)CCN1C(=O)C1CCCCC1 (configuration not stated),-5.58% (inactive),
COCc1cccc(-c2csc(C(O)c3ccc(F)cc3)n2)c1 (configuration not stated),-9.74% (inactive),
